Laboratory results taken from the supplement of paper PMC6555819.

What was measured:
Assay in all cases: PBM binding z-score (relative to random genomic background probes); higher = stronger binding; sequences stand for … in GC…GCGATTGACAGCGTAGAATGAAGG
[1] = tested on: FXR:RXRa (NR concentration 270 nM, RXRa partner concentration 90 nM)
How it was run: (§1)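 Binding buffer was PBS pH 7.4 with 2% milk, 0.02% Triton X-100, 1 mM DTT, 0.2 mg/mL BSA and 0.4 mg/ml salmon testes DNA. In it, ligand-free nuclear receptor dimers were incubated 1 h on custom Agilent 4×180K protein-binding microarrays carrying double-stranded probes. Antibodies against each partner (one per run) detected binding, and z-scores were calculated against random background probes after regression normalization of scanned fluorescence.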

[2] = tested on: LXRa:RXRa (NR concentration 270 nM, RXRa partner concentration 90 nM)
How it was run: as §1

[3] = tested on: LXRa homodimer (NR concentration 270 nM)
How it was run: as §1

[4] = tested on: LXRb:RXRa (NR concentration 270 nM, RXRa partner concentration 90 nM)
How it was run: as §1

[5] = tested on: LXRb homodimer (NR concentration 270 nM)
How it was run: as §1

[6] = tested on: PPARa:RXRa (NR concentration 270 nM, RXRa partner concentration 90 nM)
How it was run: as §1

[7] = tested on: PPARg:RXRa (NR concentration 180 nM, RXRa partner concentration 90 nM)
How it was run: as §1

[8] = tested on: PPARg:RXRa 270nM:90nM, anti-RXR (NR concentration 270 nM, RXRa partner concentration 90 nM)
How it was run: as §1

[9] = tested on: PPARg:RXRa 30nM:10nM, anti-RXR (NR concentration 30 nM, RXRa partner concentration 10 nM)
How it was run: as §1

[10] = tested on: PPARg:RXRa 90nM:30nM, anti-RXR (NR concentration 90 nM, RXRa partner concentration 30 nM)
How it was run: as §1

[11] = tested on: PPARg:RXRa DBDmut IVT, anti-RXR (DBD mutation: RXRa K156A/R161A, NR concentration 270 nM, RXRa partner concentration 90 nM)
How it was run: as §1

[12] = tested on: PPARg:RXRa IVT, anti-PPARg (NR concentration 270 nM, RXRa partner concentration 90 nM)
How it was run: as §1

[13] = tested on: PPARg DBDmut:RXRa IVT, anti-PPARg (DBD mutation: PPARg1 K132A/R137A, NR concentration 270 nM, RXRa partner concentration 90 nM)
How it was run: as §1

[14] = tested on: PPARg DBDmut IVT, anti-PPARg (DBD mutation: PPARg1 K132A/R137A, NR concentration 270 nM)
How it was run: as §1

[15] = tested on: PPARg homodimer (NR concentration 180 nM)
How it was run: as §1

[16] = tested on: PXR:RXRa (NR concentration 270 nM, RXRa partner concentration 90 nM)
How it was run: as §1

[17] = tested on: PXR homodimer (NR concentration 270 nM)
How it was run: as §1

[18] = tested on: RARa:RXR (NR concentration 270 nM, RXRa partner concentration 90 nM)
How it was run: as §1

[19] = tested on: RARa homodimer (NR concentration 270 nM)
How it was run: as §1

[20] = tested on: RARb:RXRa (NR concentration 270 nM, RXRa partner concentration 90 nM)
How it was run: as §1

Sequence	PBM binding z-score [1]	PBM binding z-score [2]	PBM binding z-score [3]	PBM binding z-score [4]	PBM binding z-score [5]	PBM binding z-score [6]	PBM binding z-score [7]	PBM binding z-score [8]	PBM binding z-score [9]	PBM binding z-score [10]	PBM binding z-score [11]	PBM binding z-score [12]	PBM binding z-score [13]	PBM binding z-score [14]	PBM binding z-score [15]	PBM binding z-score [16]	PBM binding z-score [17]	PBM binding z-score [18]	PBM binding z-score [19]	PBM binding z-score [20]
CTCGAAAGGTCGTGCTCAGGAGAGTATACCAAAC	4.89	3.56	0.247	3.12	0.29	4.7	2.62	3.59	1.02	2.48	0.885	1.49	0.0921	0.34	0.909	2.6	0.45	3.47	0.362	3.87
CCGACTGGGGCATATGGTTACCATAAGCCAGCCC	-0.611	-0.598	-0.857	-0.657	-1.1	0.208	1.47	1.94	0.491	1.32	1.89	2.21	-0.616	-1.62	-0.697	-0.746	-0.567	-0.363	-0.355	0.172
CCGACTGGGGCTTAAGGTTACCATAAGCCAGCCC	0.202	1.84	-0.512	0.703	-1.22	0.992	0.91	1.99	-0.108	1.29	0.244	0.428	-1.39	-1.88	0.217	0.141	-0.395	1.08	-0.504	0.868
CGAACTATGTCATTGACAGGACAGTGAATAGTAA	-0.339	-0.306	-0.302	0.00263	-0.414	0.765	0.677	0.347	0.272	0.497	3.29	2.17	0.536	1.15	0.302	0.0899	0.452	0.317	0.439	0.614
CCTTCTGGGCCACGAAAGGTCATTGATTCAGTGA	4.23	5.51	4.66	4.55	0.628	4.97	3.74	4.4	1.82	3.94	5.63	5.14	1.99	2.08	5.35	5.74	1.61	5.44	2.53	4.21
CCTATTAGTGGACCATAAGGGCAACCGAAGCTCG	0.107	0.131	0.000985	0.0463	0.134	0.591	0.711	1.08	0.116	0.489	1.43	0.991	0.0446	-0.555	0.856	0.215	0.612	0.424	0.803	1.22
